Screening results: PubChem, National Center for Advancing Translational Sciences (NCATS)
Sampled rows, rich in hits. Any-hit rate of the full collection: about 19%.
DT40 TDP1 no CPT = qHTS for Inhibitors of human tyrosyl-DNA phosphodiesterase 1 (TDP1): qHTS in cells in absence of CPT | 15% of 420,000 active | AID 686978, 2013 | Potency, µM (series often up to 46.2 µM), for the others: top-dose activity change, negative = growth inhibition, usual class: inhibitors | DT40 Tdp1-/- hTDP1 cells, no CPT, ATP luminescence, 48 h; further: potency means the concentration at half of the fitted maximal effect; on the % scale 0 is the no-effect control and ±100 the full control effect; nearly all actives have a fitted effect of over 55% in size
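DT40 Tdp1-/-;hTDP1 cells, no CPT (DMSO vehicle only), 400 cells/well; compounds pin-transferred; ≥48 hr, 37 °C; CellTiter-Glo 30 min RT dark, luminescence read.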
HepG2 tox = HepG2 cytotoxicity, counter-screen for TGF-b inhibitors; HepG2 CAGA-GFP viability, ATP luminescence, 18 h; 0.76% of 410,000 active; Potency, µM (highest dose often 46.1 µM), without a hit: at the highest dose activity change, negative = cytotoxicity, hits mostly cytotoxic; AID 588856; further: potency means the concentration at half of the fitted maximal effect
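CellTiter-Glo luminescence gave cytotoxicity after 18 hours at 37 degrees C. The cells were HepG2 CAGA-GFP in 1% FBS DMEM, stimulated with 500 pg/mL TGF-beta after compound addition. %Activity was normalised to no-cell wells (complete cell-killing) and DMSO (no toxicity), and curves were fitted and classified.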
TGFb SMAD3 inh = blocks TGF-b signaling; 1.2% of 410,000 active; Potency, µM (doses to about 46.1 µM), without a hit: at the highest dose activity, negative = inhibition, hits mostly inhibitors; AID 588855; HepG2 CAGA-GFP TGF-b/SMAD3 reporter, GFP fluorescence, 18 h; TGF-beta stimulated, 500 pg/mL final; further: potency means the concentration at half of the fitted maximal effect; on the % scale 0 is the no-effect control and ±100 the full control effect; nearly all actives have a fitted effect of over 65% in size
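Inhibition of TGF-beta-driven CAGA-GFP reporter expression in HEPG2 cells is measured by cellular GFP fluorescence after 18 h stimulation with 500 pg/mL recombinant TGF-beta in 1% FBS medium at 37 degrees C.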
DT40 TDP1 CPT = DT40-hTDP1 cell growth loss with CPT. chicken DT40 Tdp1-/-;hTDP1 cells + 20 nM CPT, ATP luminescence, 48 h. Potency, µM (doses to about 46.2 µM), without a hit: at the highest dose activity change, negative = growth inhibition, actives largely listed as inhibitors. 12% of 420,000 active; further: potency means the concentration at half of the fitted maximal effect; on the % scale 0 is the no-effect control and ±100 the full control effect; nearly all actives have a fitted effect of over 55% in size
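Chicken DT40 Tdp1-/- cells complemented with human TDP1, 400 cells/well, exposed to compounds plus 20 nM camptothecin for at least 48 h at 37 C; viability read as ATP content by CellTiter-Glo luminescence.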
IL1B secr inh = blocks inflammasome-driven IL-1 beta release; THP-1 LPS/ATP IL-1B secretion, AlphaLISA, 16 h; active compounds read low; activity change, % at 57.5 µM; 4.7% of 360,000 active; in the data active means activity change below about -50%; inconclusive means mostly about -30% to -49%; further: on the % scale 0 is the no-effect control and ±100 the full control effect
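Secreted IL-1B measured by AlphaLISA bead assay after 16 h compound exposure of THP-1 cells; compounds (final up to 57.5 uM) added 1 h before LPS (250 ng/mL) and ATP (1.25 mM) stimulation; lower signal means less secretion.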
TDP1 inh = TDP1 (human) enzyme inhibition | recombinant TDP1, AlphaScreen DNA substrate cleavage | AID 485290 | Q9NUW8 | Potency, µM (highest dose often 130 µM), inactives show top-dose activity change, negative = inhibition, most hits filed as inhibitors | 0.28% of 350,000 active; further: potency means the concentration at half of the fitted maximal effect; on the % scale 0 is the no-effect control and ±100 the full control effect; nearly all actives have a fitted effect of over 40% in size
Target sequence (Q9NUW8 whole entry, looked up): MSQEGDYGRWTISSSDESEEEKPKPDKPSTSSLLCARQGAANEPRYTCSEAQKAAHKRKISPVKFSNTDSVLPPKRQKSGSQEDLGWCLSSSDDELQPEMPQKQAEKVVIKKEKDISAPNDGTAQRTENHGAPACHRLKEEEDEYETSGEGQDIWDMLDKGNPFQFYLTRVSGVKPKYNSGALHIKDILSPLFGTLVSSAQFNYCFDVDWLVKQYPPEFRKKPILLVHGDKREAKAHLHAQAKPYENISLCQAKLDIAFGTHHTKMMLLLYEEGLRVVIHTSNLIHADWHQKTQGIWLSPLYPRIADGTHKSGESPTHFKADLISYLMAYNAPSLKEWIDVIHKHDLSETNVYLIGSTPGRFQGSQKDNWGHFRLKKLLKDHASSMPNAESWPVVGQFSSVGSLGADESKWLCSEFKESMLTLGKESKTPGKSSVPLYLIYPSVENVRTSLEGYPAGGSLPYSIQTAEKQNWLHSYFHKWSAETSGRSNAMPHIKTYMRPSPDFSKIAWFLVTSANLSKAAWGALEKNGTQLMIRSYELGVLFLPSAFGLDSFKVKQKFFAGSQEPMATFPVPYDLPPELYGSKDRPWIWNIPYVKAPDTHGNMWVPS
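Enzyme-compound mixtures sat 15 min at room temperature, followed by a 5 min reaction with 15 nM final substrate and 10 min with AlphaScreen beads. Recombinant human Tdp1 was used at 1 nM final.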
Starred values were filed as active, the others as inactive; ? = inconclusive; . = not tested or not shown; [ ] = another dose, or the depositor's remark. Unless noted, the call rests on the fitted dose curve; in most records, active means well fitted curve in the direction sought with a large enough effect; inconclusive means small, poorly fitted or top-dose-only effect, or another doubt; inactive means no such curve, though single readings can be large; an effect the other way counts as inactive or inconclusive.

SMILES | DT40 TDP1 no CPT | HepG2 tox | TGFb SMAD3 inh | DT40 TDP1 CPT | IL1B secr inh | TDP1 inh
O=S(=O)(c1ccc2ccccc2c1)N1CCN(c2ccc(O)cc2)CC1 | 8.2µM* | -7.2% | -19.7% | 6.51µM* | 28.7 | 9.3%
O=C(COc1ccccc1Cl)NCc1ccco1 | -26.3% | -4.7% | -1.9% | -4.6% | -3.7 | 7.2%
CCc1nnc(NC(=O)CSc2nc(C)c3c(c2C#N)CCCC3)s1 | 17.8µM* | -13.2% | -12.8% | 17.8µM* | -0.3 | 3.1%
CNC(=O)C1CCC(Cn2c(=O)c3sccc3n(CC(=O)N3CCCC3)c2=O)CC1 (configuration not stated) | -9.1% | 0.8% | 14.3% | -13.4% | . | 5.8%
O=c1cc(COc2ccccc2[N+](=O)[O-])nc2sccn12 | -7.1% | -17.1% | -3.2% | -18.9% | 8.7 | 2.9%
COc1ccc(C(=O)NCCc2sc(-c3cccc(F)c3)nc2C)cc1 | 16.4µM* | -19.9% | -3.2% | 23.1µM* | . | -0.6%
O=C1CC(c2cccc(Cl)c2)Cc2nc(N3CCN(c4ccccc4)CC3)ncc21 (configuration not stated) | -4.3% | 12.0% | 4.7% | -3.4% | 9.4 | 6.9%
CC(C)C[C@H](NC(=O)c1nc[nH]c1C(=O)N1CCN(C(=O)OC(C)(C)C)CC1)C(=O)OCc1ccccc1 | 16.4µM* | -31.6% | ? | 18.4µM* | -71.0* | 9.0%
COc1ccc(CC(=O)Nc2ccc(S(=O)(=O)N3CCC(C)CC3)cc2)c(OC)c1 | 8.2µM* | 2.0% | ? | ? | -9.7 | -1.8%
CCCC1=[N+](CC(=O)c2ccc(Br)cc2)CCn2cccc21 | ? | 20.8% | -0.6% | -0.4% | -10.8 | .
O=S1(=O)c2ccccc2N(Cc2cccc(Cl)c2)c2ccccc21 | ? | -16.2% | -1.8% | ? | . | 1.9%
S=c1[nH]ncn1/N=C/c1ccccc1 | 23.1µM* | -1.0% | 5.1% | ? | 19.1 | 5.9%
CCOC(=O)C1=C(N)Oc2cc(O)ccc2C1c1ccc([N+](=O)[O-])cc1 (configuration not stated) | -16.9% | -31.7% | ? | 0.5% | -69.8* | 0.0%
COc1ccccc1CNC(=O)c1ccc2c(c1)N(Cc1c(F)cccc1Cl)C(=O)CS2 | ? | -16.9% | -1.1% | ? | . | 0.0%
CC(C)C(=O)N1CCC1(C)C(=O)NCc1cc(Cl)ccc1F (configuration not stated) | -25.6% | -13.2% | 1.0% | -13.7% | -17.6 | .
COCc1ccc(C(=O)N2CCCC(CCC(=O)NCc3ccccc3F)C2)o1 (configuration not stated) | 2.91µM* | -0.5% | -13.6% | 3.66µM* | 41.6 | -4.8%
COCCNC(=O)c1cc(C)ccc1C | -0.8% | 9.8% | 19.9% | -1.8% | 9.9 | 2.6%
CCc1ccc(NC(=O)CSc2cn(CC(=O)N3CCCC3)c3ccccc23)cc1 | ? | -15.6% | -24.4% | 18.4µM* | . | 5.1%
CCCN1C(=O)/C(=C/c2c(N3CCNC(=O)C3CC(=O)OCC)nc3c(C)cccn3c2=O)SC1=S (configuration not stated) | 16.4µM* | 6.3% | 78.3% | 18.4µM* | 14.8 | .
Fc1ccc(Nc2nc(NCc3cccs3)nc3ccsc23)cc1 | 20.6µM* | -40.9% | ? | ? | -27.5 | .
CC(C)Cc1nc(N2CCN(C(=O)Cc3ccccc3)CC2)c(C#N)c2c1COC(C)(C)C2 | . | . | . | . | . | 2.9%
CCOC(=O)Cn1c2c(c(=N)c3c1CCC3)CCC2 | -7.4% | 0.3% | -5.3% | -7.7% | 14.4 | 5.1%
O=S1(=O)N=C(N/N=C/c2ccccn2)c2ccccc21 | ? | -0.2% | -13.0% | ? | 107.9 | 8.0%
N=C(N=C(N)N)N1CCc2ccccc21 | 13µM* | -16.6% | -2.7% | ? | -7.6 | 3.0%
COc1cccc(CNc2nc3ccccc3n2CCN2CCCCC2)c1 | ? | -52.6% | ? | 12.6µM* | -9.6 | 8.0%
SMILES | DT40 TDP1 no CPT | HepG2 tox | TGFb SMAD3 inh | DT40 TDP1 CPT | IL1B secr inh | TDP1 inh
CC(=O)Nc1cccc(-c2ccnc3c2CC(C(=O)NCCC(F)(F)F)O3)c1 (configuration not stated) | 23.1µM* | -11.1% | 2.7% | ? | 34.8 | .
COCCCNc1nc2c(c(=O)n(Cc3cccc(Br)c3)c(=O)n2C)n1C | ? | -13.4% | 0.0% | -29.9% | 28.2 | .
O=C(Cn1nc(-c2ccccc2Cl)ccc1=O)Nc1ccccc1-c1ccccc1 | 18.4µM* | 10.9% | -28.1% | ? | 0.7 | 5.6%
CCc1cccc(CC)c1N(COC)C(=O)Cn1c(CO)nc2ccccc21 | ? | -2.3% | 0.1% | ? | 0.8 | 0.0%
CCOc1ccc(C(=O)COC(=O)C2CCN(c3ccc(C(F)(F)F)cn3)CC2)cc1 | ? | 2.7% | ? | ? | 10.9 | 0.2%[0.505 µM]
Cc1ccc(CNC(=O)c2cc(Sc3ccc(F)cc3F)nc3ccccc23)cc1 | -23.0% | -13.6% | -0.3% | -26.7% | . | 5.2%
CCC1NC(=O)c2cccnc2-n2c1nc1cc(OC)c(OC)cc1c2=O (configuration not stated) | -4.3% | -9.9% | 14.0% | 5.8% | ? | .
Cn1c(N)nc(N)c(NC=O)c1=O | 12.7% | 0.3% | -5.4% | 1.1% | 9.7 | .
CCOC(=O)c1cnc(SCc2nc(N)nc(Nc3ccccc3)n2)nc1N | 16.4µM* | -17.6% | -7.8% | 16.4µM* | 5.9 | -3.3%
C(=N\Nc1nc2ccccc2s1)/c1cccs1 | ? | -25.3% | ? | 16.4µM* | ? | 3.1%
O=C(Nc1ccc(Cl)cc1)Nc1cccnc1 | ? | -26.0% | -0.3% | 16.4µM* | -22.0 | -9.8%
O=C(O)CSc1c2c(nc3cc(C(=O)N4CCCC4)ccc13)CCCC2 | -3.0% | 3.1% | -6.9% | 7.0% | -11.4 | -3.7%
